Results published in ChEMBL document CHEMBL1201862, “PubChem BioAssay data set” (2004).
Out of some 220,000 compounds screened, about 2,400 (1.1%) were called active. Roughly 7% stayed inconclusive and do not appear here. The calls are words filed in the database; no cut-off is given here. Many of the other results were omitted from the sample, so actives are more common in it than they were.

Molecular target: Huntingtin (Homo sapiens) (UniProt P42858)
Test: qHTS Multiplex Assay to Identify Dual Action Probes in a Cell Model of Huntington: Aggregate Formation (GFP). [Related pubchem assays: 1482, 1471 ]
Assay type: functional

Sequence of Huntingtin (Homo sapiens) (P42858 whole entry): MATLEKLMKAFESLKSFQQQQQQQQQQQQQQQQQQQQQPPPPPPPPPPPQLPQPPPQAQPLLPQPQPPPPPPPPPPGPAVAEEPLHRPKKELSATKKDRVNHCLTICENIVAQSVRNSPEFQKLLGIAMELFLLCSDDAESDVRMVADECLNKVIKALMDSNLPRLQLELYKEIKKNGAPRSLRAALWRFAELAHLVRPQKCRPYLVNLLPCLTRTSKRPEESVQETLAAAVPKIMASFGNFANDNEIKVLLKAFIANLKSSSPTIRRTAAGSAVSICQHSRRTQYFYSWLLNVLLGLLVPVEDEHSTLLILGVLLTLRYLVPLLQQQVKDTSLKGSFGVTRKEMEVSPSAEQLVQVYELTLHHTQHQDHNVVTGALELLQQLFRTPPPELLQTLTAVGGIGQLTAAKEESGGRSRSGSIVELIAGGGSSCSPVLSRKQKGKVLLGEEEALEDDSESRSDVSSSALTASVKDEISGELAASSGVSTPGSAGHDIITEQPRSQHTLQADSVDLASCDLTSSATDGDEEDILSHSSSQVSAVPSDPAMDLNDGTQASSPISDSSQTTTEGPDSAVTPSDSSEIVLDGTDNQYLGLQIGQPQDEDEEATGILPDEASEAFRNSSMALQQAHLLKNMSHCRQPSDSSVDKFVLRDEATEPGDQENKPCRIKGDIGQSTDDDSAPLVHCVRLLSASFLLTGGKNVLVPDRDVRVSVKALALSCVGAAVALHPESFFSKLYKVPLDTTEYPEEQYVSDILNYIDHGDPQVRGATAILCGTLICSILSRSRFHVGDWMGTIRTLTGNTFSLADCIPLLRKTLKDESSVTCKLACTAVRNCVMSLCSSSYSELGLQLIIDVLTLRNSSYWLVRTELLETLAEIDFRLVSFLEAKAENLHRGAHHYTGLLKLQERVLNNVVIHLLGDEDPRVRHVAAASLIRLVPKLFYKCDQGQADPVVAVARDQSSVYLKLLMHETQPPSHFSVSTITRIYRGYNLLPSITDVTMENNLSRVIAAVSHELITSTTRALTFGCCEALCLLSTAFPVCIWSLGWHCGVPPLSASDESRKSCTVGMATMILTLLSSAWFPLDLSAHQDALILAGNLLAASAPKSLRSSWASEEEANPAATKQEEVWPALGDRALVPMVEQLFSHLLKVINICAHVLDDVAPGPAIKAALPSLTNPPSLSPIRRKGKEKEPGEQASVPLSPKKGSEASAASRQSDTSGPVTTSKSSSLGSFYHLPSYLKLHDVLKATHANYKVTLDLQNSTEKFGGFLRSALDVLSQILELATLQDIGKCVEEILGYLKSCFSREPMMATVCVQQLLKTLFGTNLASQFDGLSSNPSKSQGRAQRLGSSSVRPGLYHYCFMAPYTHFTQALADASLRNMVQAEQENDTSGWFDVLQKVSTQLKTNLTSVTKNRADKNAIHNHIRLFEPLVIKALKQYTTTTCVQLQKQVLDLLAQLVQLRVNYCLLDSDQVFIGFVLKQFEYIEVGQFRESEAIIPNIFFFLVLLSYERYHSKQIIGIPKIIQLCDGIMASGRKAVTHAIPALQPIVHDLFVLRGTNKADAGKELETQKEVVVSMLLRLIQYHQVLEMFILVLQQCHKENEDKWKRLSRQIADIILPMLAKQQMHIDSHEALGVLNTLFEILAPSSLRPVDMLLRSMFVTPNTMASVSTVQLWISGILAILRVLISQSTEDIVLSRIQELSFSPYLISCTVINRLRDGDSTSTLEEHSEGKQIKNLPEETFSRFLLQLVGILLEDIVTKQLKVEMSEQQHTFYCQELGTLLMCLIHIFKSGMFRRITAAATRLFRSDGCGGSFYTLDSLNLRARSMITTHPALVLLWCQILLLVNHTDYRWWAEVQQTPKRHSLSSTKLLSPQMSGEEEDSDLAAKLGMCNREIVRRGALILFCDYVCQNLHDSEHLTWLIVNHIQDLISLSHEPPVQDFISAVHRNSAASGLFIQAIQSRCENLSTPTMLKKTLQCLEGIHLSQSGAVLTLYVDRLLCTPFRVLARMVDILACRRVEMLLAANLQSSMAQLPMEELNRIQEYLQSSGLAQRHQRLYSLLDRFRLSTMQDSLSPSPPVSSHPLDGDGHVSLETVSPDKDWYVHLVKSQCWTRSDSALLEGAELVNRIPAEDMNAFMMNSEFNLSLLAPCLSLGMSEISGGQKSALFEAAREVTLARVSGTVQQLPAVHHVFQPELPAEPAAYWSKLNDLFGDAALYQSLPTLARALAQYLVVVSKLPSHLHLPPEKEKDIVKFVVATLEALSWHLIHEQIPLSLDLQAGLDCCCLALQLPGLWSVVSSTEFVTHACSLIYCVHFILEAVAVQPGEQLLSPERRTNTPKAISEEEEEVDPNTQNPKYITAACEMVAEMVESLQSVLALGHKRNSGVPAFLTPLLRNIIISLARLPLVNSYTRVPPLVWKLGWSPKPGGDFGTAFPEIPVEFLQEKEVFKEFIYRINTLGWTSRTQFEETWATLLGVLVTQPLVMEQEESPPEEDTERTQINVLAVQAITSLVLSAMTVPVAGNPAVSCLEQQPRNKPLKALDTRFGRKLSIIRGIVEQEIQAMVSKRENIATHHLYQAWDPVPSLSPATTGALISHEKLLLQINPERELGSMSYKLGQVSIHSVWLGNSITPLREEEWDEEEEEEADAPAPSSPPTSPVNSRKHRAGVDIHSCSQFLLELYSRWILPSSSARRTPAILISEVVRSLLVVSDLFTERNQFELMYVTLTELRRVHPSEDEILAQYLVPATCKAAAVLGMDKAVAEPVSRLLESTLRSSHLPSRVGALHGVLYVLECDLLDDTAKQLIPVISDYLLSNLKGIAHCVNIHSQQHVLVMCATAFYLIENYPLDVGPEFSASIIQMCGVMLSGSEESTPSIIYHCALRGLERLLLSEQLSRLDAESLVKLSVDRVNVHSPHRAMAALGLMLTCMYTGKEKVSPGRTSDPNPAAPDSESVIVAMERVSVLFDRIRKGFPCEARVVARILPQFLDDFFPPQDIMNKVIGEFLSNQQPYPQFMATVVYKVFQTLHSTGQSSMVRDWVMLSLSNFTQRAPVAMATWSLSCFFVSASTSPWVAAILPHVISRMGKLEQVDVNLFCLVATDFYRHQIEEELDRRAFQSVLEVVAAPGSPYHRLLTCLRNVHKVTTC

Potency, active:
Cc1nnc2sc(SCc3ccc(Cl)cc3)nn2c1=O 891 µM
CN(C)CCN(C(=O)c1ccc(S(=O)(=O)N(C)C)cc1)c1nc2cc3c(cc2s1)OCCO3 141 µM
CCOC(=O)Cn1c(-c2ccccn2)nc2ccccc21 224 µM
O=C(c1nc2nc(-c3ccccc3)cc(C(F)(F)F)n2n1)N1CCOCC1 112 µM
CCOC(=O)c1ccc(N2CN(CCc3ccccc3)CN=C2S)cc1 112 µM
O=C1C2C3C=CC(C3)C2C(=O)N1CCCO (stereo not drawn) 89.1 µM
CCOc1ccc(S(=O)(=O)n2ccc(C)n2)c2ccccc12 56.2 µM
CCOC(=O)c1c(NC(=O)C2=C(C)N=C(S)NC2c2ccc(F)cc2)sc(C)c1C (stereo not drawn) 112 µM
